Out of some 16,000 compounds screened, about 5,700 (36%) were called active. Inconclusive results (about 24%) are left out. Calls come from the whole dose curve; as a rule, active = well fitted curve in the direction sought with a large enough effect; inconclusive = small, poorly fitted or top-dose-only effect, or effect the other way; inactive = no such curve, though single readings can be large or run the other way. The list shows a part of the results.
% is set by controls: 0 for no effect and ±100 for the full control effect.

This assay deals with Cytochrome P450 1A2 (Homo sapiens) (UniProt P05177). The assay can be described thus: Cytochrome panel assay with activity outcomes. The conditions noted are these: recombinant CYP, pro-luciferin dealkylation, luminescence, p450-cyp1a2; series mostly up to 57.1 µM; activity, negative = inhibition: at the top concentration.
Cytochrome P450 1A2 (Homo sapiens), sequence (P05177 whole entry, looked up): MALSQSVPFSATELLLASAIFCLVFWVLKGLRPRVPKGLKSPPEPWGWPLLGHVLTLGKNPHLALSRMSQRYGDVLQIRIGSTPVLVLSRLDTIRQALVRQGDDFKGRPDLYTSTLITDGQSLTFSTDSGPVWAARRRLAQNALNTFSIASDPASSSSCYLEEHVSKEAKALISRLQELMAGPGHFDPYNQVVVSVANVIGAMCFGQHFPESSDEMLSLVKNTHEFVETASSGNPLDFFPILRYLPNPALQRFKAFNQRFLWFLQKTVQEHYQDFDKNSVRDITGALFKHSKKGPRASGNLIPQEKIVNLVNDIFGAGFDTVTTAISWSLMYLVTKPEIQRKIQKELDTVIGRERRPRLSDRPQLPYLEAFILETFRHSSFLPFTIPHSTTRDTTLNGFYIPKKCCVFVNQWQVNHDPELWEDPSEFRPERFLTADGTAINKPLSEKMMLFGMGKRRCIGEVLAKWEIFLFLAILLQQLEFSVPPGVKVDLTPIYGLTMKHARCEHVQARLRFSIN
As a reminder, the AC50 is the midpoint of the concentration-response curve, whichever way the signal moves. Turning to `CC[C@@H](CO)Nc1nc(NCc2ccccc2)c2ncn(C(C)C)c2n1`, the AC50 was 12600 nM (active).

Take `CC(C)[C@H](CO)Nc1nc(Nc2cccc(Cl)c2)c2ncn(C(C)C)c2n1`: the AC50 was 316 nM (active). Take `CC(C)c1c(CN(C)[C@@H](C)Cc2ccccc2)n(C)n(-c2ccccc2)c1=O`: the activity, negative = inhibition was -19.1% [at 25.6 µM] (inactive). Turning to `O=C(O)[C@H]1CCN1`, the “activity, negative = inhibition” value was 0.0533% (inactive). In the case of `C/C=C1\C[N@@+]2(C)CC[C@@]34C(=C(C=O)[C@H]1C[C@H]32)Nc1ccccc14`, the “activity, negative = inhibition” value was -4.2% [at 25.6 µM] (inactive). On the same count and under the same terms, the same measure for `c1ccc(C[N+]23CN4CN(CN(C4)C2)C3)cc1`: -10.1% [at 2.29 µM] (inactive).

For the compound `NC(=O)c1cc(N2CC2)c([N+](=O)[O-])cc1[N+](=O)[O-]`, the “activity, negative = inhibition” value is -19.6% (inactive). On to `C[C@@H](Cc1ccc(OCC(=O)O)cc1)NC[C@H](O)c1cccc(Cl)c1`, for which the AC50 entry is “inactive”. Consider `COc1ccc(NC(=O)NC2CC3CCCC(C2)N3Cc2ccccc2)cc1` (stereo not drawn), for which the “activity, negative = inhibition” value was 1.27% (inactive). The same measure, in the same setting: in the case of `COc1cc(CN2CCN(C(=O)COc3ccccc3)CC2)cc(OC)c1OC` it was 21.8% (inactive).

Regarding `Cc1o[nH]c(=O)c1C[C@H](N)C(=O)O`, the AC50 result was “inactive”. Same read-out and setting: the same measure for `CCCCCCCC/C=C\CCCCCCCC(N)=O`: 6310 nM (active).

As for `CC(=O)OC1=CC2=CC[C@H]3[C@H]4CCC(=O)[C@@]4(C)CC(=O)[C@]3(S)[C@]2(C)CC1`, the “activity, negative = inhibition” value was -9.43% [at 2.29 µM] (inactive).

`CC1=NN(c2ccc(S(=O)(=O)O)cc2C)C(=[OH+])[C@H]1N=Nc1cc(S(=O)(=O)O)ccc1C(=O)O.O.[Cr]`: the activity, negative = inhibition is -12.7% [at 11.4 µM] (inactive). For `O=C(C[n+]1ccc2ccccc2c1)c1ccc2ccc3ccccc3c2c1`, the half-maximal activity concentration (AC50) was 2510 nM (active). `O=C(O)c1ccccc1-c1c2cc(Br)c(=O)cc-2oc2[c]([Hg])c(O)c(Br)cc12`: the AC50 is 15800 nM (active). The same measure, in the same setting: in the case of `CN1CCN(c2ccc([N+](=O)[O-])c(N/N=C3\CN4CCC3CC4)c2)CC1` it was “inactive”. Turning to `CCC1(C)CC(=O)NC(=O)C1`, the activity, negative = inhibition is -2.91% [at 25.6 µM] (inactive). Consider `CCC(=O)O[C@@](Cc1ccccc1)(c1ccccc1)[C@@H](C)CN(C)C`, for which the activity, negative = inhibition was -8.18% [at 25.6 µM] (inactive). On the same count and under the same terms, in the case of `C=C(C)[C@H]1CC[C@]2(CO)CC[C@]3(C)[C@@H](CC[C@H]4[C@@]5(C)CC[C@@H](O)C(C)(C)[C@@H]5CC[C@@]43C)[C@H]12` it was -6.53% [at 25.6 µM] (inactive). Same read-out and setting: in the case of `NC(=O)c1ccc(C(=O)Nc2ccc([As](=O)(O)O)cc2)cc1` it was -13.8% [at 2.29 µM] (inactive). Turning to `CN(C)CCCc1cccnc1`, the “activity, negative = inhibition” value was -10.2% [at 2.29 µM] (inactive).

As to `CCCCn1c(O)c(C(CC)=Nc2ccc(OC)cc2OC)c(=O)[nH]c1=O`, the AC50 was 12600 nM (active).

As for `COc1ccn(C)c(=O)c1C#N`, the AC50 entry is “inactive”. Same read-out and setting: in the case of `COc1ccc(-n2nc(C(F)(F)F)cc2-c2ccc(Cl)cc2)cc1` it was 501 nM (active). Take `CCCCn1c(O)c(C(CC)=NCc2ccc(F)cc2)c(=O)[nH]c1=O`: the AC50 is 8910 nM (active).

Regarding `CCCCC/C=C\C/C=C\C/C=C\C/C=C\CCCC(=O)NCC(=O)O`, the “activity, negative = inhibition” value was -16.2% (inactive). Still for that read-out and setting: the same measure for `Nc1ccncc1`: -10.7% (inactive); for `O=[N+]([O-])c1cc(-c2ccc([As](=O)(O)O)cc2)ccc1[As](=O)(O)O`: -10.9% [at 2.29 µM] (inactive). `C[C@]12CC[C@@H]3[C@H](CCC4=CC(=O)CC[C@]43C)[C@]1(O)CC[C@@]2(O)C(=O)CO`: the “activity, negative = inhibition” value was 4.85% [at 2.29 µM] (inactive). As to `CCC1(CCSC(=N)N)C(=O)NC(=O)NC1=O`, the activity, negative = inhibition is -10.9% [at 2.29 µM] (inactive).

For the compound `CC(O)(CS(=O)(=O)c1cccc(C(F)(F)F)c1)C(=O)Nc1ccc(C(F)(F)F)cc1` (stereo not drawn), the “activity, negative = inhibition” value is -15.7% (inactive). `CCN1CCN(c2ccc(NC(=O)C(C)C)cc2Cl)CC1`: the “activity, negative = inhibition” value is -5.66% (inactive). `CCC(=Nc1cc(OC)ccc1OC)c1c(O)[nH]c(=O)[nH]c1=O`: the AC50 is 14100 nM (active). Take `Nc1ccc(CCN2CCN(c3cccc(C(F)(F)F)c3)CC2)cc1`: the AC50 is 10000 nM (active). Same read-out and setting: in the case of `COc1ccccc1CN1CCCC2(CCN(C(=O)Oc3ccccc3)CC2)C1` it was “inactive”. Turning to `CC(C)c1nccn1Cc1ccc(Cl)cc1Cl`, the activity, negative = inhibition was -14.7% [at 11.4 µM] (inactive). As for `Nc1nc2ccc(Cl)cc2c2nc(-c3ccco3)nn12`, the half-maximal activity concentration (AC50) was 63.1 nM (active). `c1ccc(CN2CCN(Cc3ccc4c(c3)OCCO4)CC2)cc1`: the “activity, negative = inhibition” value is -22.8% (inactive).

As to `Cn1c[n+](C)cc1C(O)c1ccccc1` (stereo not drawn), the “activity, negative = inhibition” value is 1.79% (inactive). Still for that read-out and setting: in the case of `CN1CC[C@@]2(CCCN(C(=O)c3ccncc3)C2)C1` it was 2.09% (inactive); in that of `CC(C)C(=O)CP(=O)(O)O`, -6.25% [at 11.4 µM] (inactive). The same measure, in the same setting: the same measure for `COC(=O)NC/C=C\c1nc(CC/C=C\C(=O)O[C@H]2C[C@H]3CC(=O)O[C@@H](/C=C\CC(C)C)C[C@@H]4CC[C@H](C)[C@H](C[C@@H](OC)C[C@H](C2)O3)O4)co1`: 3.2% [at 11.4 µM] (inactive); for `COCOc1ccc(Br)cc1C(=O)/C=C\c1ccc2c(c1)OCO2`: -3.01% [at 11.4 µM] (inactive); for `C[C@@]12CC[C@H]3[C@H](CC=C4C[C@@H](O)CC[C@@]43C)[C@@H]1CC[C@@H]2N(CCO)CCO`: -4.6% [at 11.4 µM] (inactive).

On to `c1cc2cc(c1)C[n+]1ccc(c3ccccc31)NCc1ccc(cc1)CNc1cc[n+](c3ccccc13)C2`, for which the AC50 entry was “inactive”. In the case of `Cc1ccc(N(C)C(=O)Oc2cccc3ccc(C)nc23)cc1`, the concentration at half-maximal activity (AC50) is 12600 nM (active).

Turning to `O=c1[nH]c(=O)n(CCc2ccc(F)cc2)c(O)c1C=NCCCN1CCOCC1`, the “activity, negative = inhibition” value was -8.06% (inactive). Consider `CC(C)c1ccc2c(c1)c(SC(C)(C)C)c(CC(C)(C)C(=O)O)n2Cc1ccc(Cl)cc1`, for which the AC50 was 25100 nM (active). For `c1ccc(CCCCN2CCC(c3ccccc3)CC2)cc1`, the AC50 is 15800 nM (active). Regarding `C[C@@H]1[C@@H]2Cc3ccc(O)cc3[C@@]1(C)CCN2CC1CC1`, the “activity, negative = inhibition” value is -14.6% (inactive). Regarding `NS(=O)(=O)C[C-]1C=C[CH]([Sb-]([Cl])([Cl])([Cl])([Cl])[Cl])C=C1.c1ccncc1` (stereo not drawn), the “activity, negative = inhibition” value is -15.1% [at 11.4 µM] (inactive). As to `COc1ccc(C[C@H]2c3cc(OC)c(OC)cc3CCN2C)cc1OC`, the AC50 entry was “inactive”. The same measure, in the same setting: the same measure for `CSC([N-]/N=C/c1cccc(C)n1)=[S]=[Cu].CS[C@H]([S-])[N-]/N=C/c1cccc(C)n1`: 631 nM (active).

Turning to `CCCn1c(C)c(C(=O)c2cccc3ccccc23)c2ccccc21`, the half-maximal activity concentration (AC50) was 2000 nM (active). Consider `CCN(CC)c1ncnc2c1ncn2[C@@H]1O[C@@H](COP(=O)(O)OP(=O)(O)C(Br)(Br)P(=O)(O)O)[C@H](O)[C@@H]1O`, for which the “activity, negative = inhibition” value was 2.91% (inactive). Still for that read-out and setting: the same measure for `Cn1ccnc1`: 4.4% (inactive). As to `CC(C)[C@@]1(NC(=O)[C@@H]2C[C@H]3c4cccc5[nH]cc(c45)C[C@@H]3N(C)C2)O[C@@]2(O)[C@H]3CCCN3C(=O)[C@H](Cc3ccccc3)N2C1=O`, the “activity, negative = inhibition” value was -4.49% (inactive).

The record behind these values is PubChem BioAssay AID1851 (National Center for Advancing Translational Sciences (NCATS), 2009).
